Compound activity as filed in PubChem BioAssay.
GBA enhancer: enhancers of human beta-glucosidase activity in Gaucher fibroblasts. P04062. L444P Gaucher fibroblasts, 4-MU-glucoside fluorescence, 3 days. actives 0.44% (n = 30,000). AID 784. activation, % at 10 µM; in the data active = activation above about 65%
Target sequence (P04062 whole entry L483P): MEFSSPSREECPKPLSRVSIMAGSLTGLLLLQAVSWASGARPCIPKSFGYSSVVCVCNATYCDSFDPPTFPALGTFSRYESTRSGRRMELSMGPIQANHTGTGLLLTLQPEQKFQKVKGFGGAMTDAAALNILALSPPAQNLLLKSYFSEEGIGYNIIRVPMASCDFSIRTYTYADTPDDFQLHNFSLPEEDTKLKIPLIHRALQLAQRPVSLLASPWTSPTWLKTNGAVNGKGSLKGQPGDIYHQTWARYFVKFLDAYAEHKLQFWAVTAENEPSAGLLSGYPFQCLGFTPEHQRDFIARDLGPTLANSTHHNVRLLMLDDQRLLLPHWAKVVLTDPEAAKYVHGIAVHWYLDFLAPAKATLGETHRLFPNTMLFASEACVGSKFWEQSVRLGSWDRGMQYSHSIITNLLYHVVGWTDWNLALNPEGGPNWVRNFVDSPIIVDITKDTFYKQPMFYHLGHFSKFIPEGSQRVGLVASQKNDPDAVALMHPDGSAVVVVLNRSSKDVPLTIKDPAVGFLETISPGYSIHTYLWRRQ
Hits are given with their value; . = inactive. The entries come from a sample that favours hits as a whole.

SMILES | GBA enhancer
Cc1cc(C)cc(NC(=O)CN(C)S(=O)(=O)c2cccc3nsnc23)c1 | .
Cc1cc(=O)[nH]c(SCC(=O)Nc2nc3c(s2)CCCC3)n1 | .
CCOC(=O)c1c(NC(=O)CSc2nnnn2CC)sc(C)c1C | .
CC1(C)CC(=O)N(CC(=O)O)c2ccccc2S1 | 88
COc1ccccc1C(=O)Nn1cnc2ccccc2c1=O | .
CCc1nc(SCC(=O)Nc2ccc3c(c2)OCCO3)c2oc3ccccc3c2n1 | .
FC(F)(F)c1cc(-c2ccco2)nc(NCc2ccco2)n1 | .
CCOc1ccc2nc(NC(=O)c3ccoc3C)sc2c1 | .
COc1ccc(N(C)S(=O)(=O)c2cccc(C(=O)Nc3ccc(-n4cnnn4)cc3)c2)cc1 | .
CN(CC(=O)NCCN1CCN(Cc2ccccc2)CC1)S(=O)(=O)c1cccc2nsnc12 | .
Cc1nc(CNS(=O)(=O)c2ccc3c(c2)OCCO3)cs1 | .
COc1cccc(C2CC(c3ccccc3Cl)n3ncnc3N2)c1 (centres undefined) | .
OC(COCC1CC=CCC1)Cn1cnc2ccccc21 (centres undefined) | 151.3
CCOC(=O)c1oc2c(CN3CCCCC3C)c(O)ccc2c(=O)c1-c1ccc(OC)c(OC)c1 (centres undefined) | .
CN1CCN(S(=O)(=O)c2ccc(NC(=O)Nc3cccc(Cl)c3)cc2)CC1 | .
C=CCNC(=O)CCCCC(=O)NCC=C | .
Cc1cc(-c2nnc(SCc3cccnc3)o2)no1 | 86.1
N#Cc1c2n(c3c(=O)n(Cc4ccccc4Cl)cnc13)CCCCC2 | 68.0
O=C(c1csc2c1CCCCC2)N1CCN(c2ncccn2)CC1 | .
CN(C)c1ccc(-c2nc3ccccc3n2C)cc1 | 80.7
O=C(Nc1ccc(-c2noc(COc3ccccc3Cl)n2)cc1)c1ccco1 | .
O=C(CCCn1c(=S)[nH]c2cc3c(cc2c1=O)OCO3)N1CCN(c2ncccn2)CC1 | 79.3
COc1ccc(CCNC(=O)CCn2c(SCC#N)nc3ccccc3c2=O)cc1OC | .
CCOC(=O)c1ccc(COC(=O)c2cc3ccccc3oc2=O)o1 | .
CCOCCCn1c(=N)c(C(=O)NCCN2CCOCC2)cc2c(=O)n3cccc(C)c3nc21 | 75
SMILES | GBA enhancer
COc1cc(NC(=O)c2ncn[nH]2)cc(OC)c1OC | .
CCN(CC)C(=O)C1CC(=O)N(c2ccc(F)c(Cl)c2)C1 (centres undefined) | .
CCN(CC)S(=O)(=O)c1ccc2c(c1)nc(SCC(=O)NC1CC1)n2-c1ccccc1OC | .
Cn1c2c(c(=O)n(C)c1=O)C(c1cccc(Br)c1)C1C(=O)c3ccccc3C1=N2 (centres undefined) | .
CC(C)c1nc(SCC(=O)NCc2ccc3c(c2)OCO3)c2c(=O)n(C)c(=O)n(C)c2n1 | .
COCCNC(=O)C(C)OC(=O)c1nsc(Cl)c1Cl (centres undefined) | .
CC(=O)Nc1cccc(OCC(O)Cn2cnc3ccccc32)c1 (centres undefined) | .
COc1cc(OC)nc(NC(=O)CSc2nc3ccccc3[nH]2)n1 | .
Cc1cc(=O)oc2cc3c(cc12)OCCN3 | .
CSc1nc2ccccc2n1CC(=O)Nc1c(C)n(C)n(-c2ccccc2)c1=O | .
Cc1ccc(-n2c(=O)c(C#N)cc3c(=O)n4ccccc4nc32)cc1 | 134
O=C(O)CN1C(=O)C2(OCCCO2)c2ccccc21 | .
O=S(=O)(NCCc1csc(-c2ccccc2)n1)c1ccc2c(c1)OCCO2 | .
Cc1cc(NC(=O)CSc2nc3ccccc3[nH]2)no1 | 99.9
CCOc1cc2[nH]c(=O)n(CC3CCC(C(=O)NC4CCCCC4)CC3)c(=O)c2cc1OCC (centres undefined) | .
COc1cccc(-c2cc(C(F)(F)F)nc(NCc3ccco3)n2)c1 | 105.7
CCOc1ccc(OCC)c(NC(=O)CCn2cccc2)c1 | .
CCOC(=O)c1ccccc1NC(=O)c1cn(CC)c2nc(C)ccc2c1=O | .
COc1ccc(CNC(=O)CN(CC2CCCO2)C(=O)CNS(=O)(=O)c2ccccc2)cc1 (centres undefined) | .
CC(=O)Nc1cccc(NC(=O)C2CCCN2C(=O)Nc2cccc(C)c2)c1 (centres undefined) | .
O=C(CN(CCc1ccccc1)C(=O)CNS(=O)(=O)c1ccccc1)NCC1CCCO1 (centres undefined) | .
CCOC(=O)c1cc2c(N)c(C(=O)c3cc(C#N)c(SC)nc3C)sc2nc1C | .
COc1cccc(-n2nnc3c(=O)n(Cc4ccccc4Cl)cnc32)c1 | .
Cc1cc(NS(=O)(=O)c2ccc(NC(=O)CCN3C(=O)c4ccccc4C3=O)cc2)no1 | 93.0
Cn1c(Cc2ccccc2)nnc1SCC(=O)NC1CCCCC1 | .
SMILES | GBA enhancer
Cc1ccc(C(=O)Nc2ccc(S(=O)(=O)N3CCN(C)CC3)cc2)o1 | .
Cc1cc(=O)oc2cc3c(cc12)OCCO3 | .
CC(OC(=O)c1cccs1)C(=O)NCc1cccs1 (centres undefined) | .
CCOc1ccccc1N(C(=O)CNC(=O)c1ccco1)C(C(=O)NC(C)(C)C)c1ccncc1 (centres undefined) | .
O=C(CN1CCN(c2ccc(F)cc2)CC1)OCc1ccccc1 | .
N#CN(CC(N)=O)c1nc(N2CCCCC2)nc(N2CCCCC2)n1 | .
Cc1nc(NC(=O)c2ccccc2)sc1-c1csc(NCc2ccco2)n1 | .
c1ccc2c(c1)ncn2CCn1cnc2ccccc21 | .
Cc1cc(C)nc(N2CCN(c3nc(C)nc4c3oc3ccccc34)CC2)n1 | .
C=CCNC(=O)CCCOc1cc(C)ccc1C | 68.2
COc1cccc(NC(=O)C2CCCN2C(=O)Nc2cccc(F)c2)c1 (centres undefined) | .
CCC(Sc1nc(C)cc(=O)[nH]1)C(=O)Nc1nc2c(s1)CCCC2 (centres undefined) | 81
Cc1nc(C)c(-c2csc(NCc3ccco3)n2)s1 | 97.8
CCn1c(Cc2ccc(OC)cc2)nnc1SCC(=O)Nc1cccc(C(=O)OC)c1 | .
COc1ccc(C2C3=C(CCCC3=O)Nc3nc4ccccc4n32)c(OC)c1OC (centres undefined) | .
Nc1nc(-c2ccc(Cl)cc2)nn1C(=O)c1cccnc1 | .
O=C(N1CCOCC1)N1CCN(c2ccccn2)CC1 | .
CCOC(=O)CN(C(=O)CSc1nnc(COc2ccc(OC)cc2)n1C)c1ccccc1 | .
CN(C(=O)c1cnccn1)c1nnc(-c2cccnc2)s1 | .
COc1ccc(CNC(=O)C(C#N)c2nc3ccccc3nc2N2CCCC2)cc1 (centres undefined) | .
CCOC(=O)c1c(C)n(C)c2cc(Br)c(C(=O)OC)cc12 | .
COc1cccc(NC(=O)C2C3C=CC4(O3)C2C(=O)N(C2CC2)C4C(=O)NC2CCCCC2C)c1 (centres undefined) | .
O=S(=O)(c1ccc(Cl)c(C(F)(F)F)c1)N1CCN(CC(O)COCC2CCCO2)CC1 (centres undefined) | .
Cc1cc2ccccc2c(=O)n1CC(=O)NCC(=O)N1CCN(c2ccccc2)CC1 | 75
Cc1cc2c(C)cc(=O)oc2c2c1NCCC2 | 76
SMILES | GBA enhancer
OCc1nc2ccccc2n1C/C=C/c1ccccc1 | .
CCCCCn1c(=NC(C)=O)c(C#N)cc2c(=O)n3cccc(C)c3nc21 | .
O=C(CCCNS(=O)(=O)c1cccc2nsnc12)NCCc1ccccc1 | .
O=S(=O)(NCCc1ccccn1)c1ccc(F)c(F)c1 | .
N/C(=N/O)c1nc(N2CCCCC2)nc(N2CCCCC2)n1 | 88.9
COc1ccc(CN(Cc2cc3cccc(C)c3[nH]c2=O)C(=O)N(C)C)cc1 | 72.3
CC1=CC(C)(C)N=C(Nc2ccc(C)cc2)S1 | .
Cc1nc(SCC(=O)Nc2ccc3c(c2)OCCO3)c2oc3ccccc3c2n1 | 149
CC(=O)N1CCc2cc(Br)cc(S(=O)(=O)NCCCN3CCCC(C)C3)c21 (centres undefined) | .
Cc1ccc(C)c2[nH]c(=O)c(CN(CCN3CCCC3)C(=O)Nc3cccc(Cl)c3)cc12 | .
